Source: PubChem BioAssay AID686979 (National Center for Advancing Translational Sciences (NCATS), 2013)
Where “and” joins values, the source holds several entries; their conditions need not be identical. Equal entries are not always repeated. The whole screen tested about 420,000 compounds, of which about 50,000 (12%) were called active. Entries that show only a call come without a potency. Roughly 26% stayed inconclusive and do not appear here. Calls come from the whole dose curve; as a rule, active = well fitted inhibition curve with a large enough effect; inconclusive = small, poorly fitted or top-dose-only effect; inactive = flat fitted curve, though single readings scatter. Many of the other results were omitted from the sample, so actives are more common in it than they were.

Assay: qHTS for Inhibitors of human tyrosyl-DNA phosphodiesterase 1 (TDP1): qHTS in cells in presence of CPT; note: nearly all actives have a fitted effect of over 55% in size
Settings: chicken DT40 Tdp1-/-;hTDP1 cells + 20 nM CPT, ATP luminescence, 48 h; series mostly up to 46.2 µM
Procedure, shortened: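 Cell growth measured by CellTiter-Glo luminescence after a minimum 48 h, 37 C compound exposure with 20 nM CPT in Tdp1-knockout DT40 cells stably expressing hTDP1, seeded 400/well; qHTS titration format.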
Potency is the fitted concentration of half-maximal effect.

Structure (SMILES) | Potency
Cc1n[nH]c(=O)c2c(NC(=O)CSc3cc(Cl)ccc3Cl)oc(C)c12 | inactive
Cc1c(CCC(=O)O)c(=O)oc2cc(OCc3ccc(Br)cc3)ccc12 | inactive
O=C(CCN1C(=O)C2C3CCC(C3)C2C1=O)Nc1ccc(Cl)cc1Cl (centres undefined) | inactive
CCn1c2c(c(=O)n3ncc(C(=O)N4CCN(c5ccccc5)CC4)c13)CN(Cc1ccc(OC)cc1)CC2 | 16.4 µM (active)
N/C(=N\OC(=O)Nc1ccc(Cl)c(Cl)c1)c1ncc(C(F)(F)F)cc1Cl | inactive
Oc1c(C(c2ccccn2)N2CCOCC2)ccc2cccnc12 (centres undefined) | 16.4 µM (active)
COC(=O)c1sc(NC(=O)c2ccc(OC)cc2OC)nc1C | inactive
CC1(C(=O)NS(=O)(=O)c2cccc(OC(F)F)c2)CCN1C(=O)COc1ccc(Cl)cc1 (centres undefined) | inactive
Cc1nc(Nc2ccc(S(=O)(=O)N3CCCC3)cc2)c2nnn(Cc3ccccc3)c2n1 | inactive
Cc1ccc2nc(-c3ccncc3)cc(C(=O)Nc3ccc4c(c3)OCCO4)c2c1 | 18.4 µM (active)
COc1ccccc1CC(=O)Nc1ccc([N+](=O)[O-])cc1OC | inactive
COc1ccc(C)cc1N(CC(=O)NC(C)c1ccccc1)S(C)(=O)=O (centres undefined) | inactive
CCN(CC)C(=O)[C@H]1CC(CC(=O)NCc2ccco2)C(=O)N2CCc3c([nH]c4ccccc34)[C@]12C (some centres undefined) | inactive
CC(=O)Nc1ccc(-c2nc3ccccc3o2)cc1 | inactive
COc1ccccc1CNC(=O)c1cc(-c2cc(Cl)ccc2C)n[nH]1 | 16.4 µM (active)
O=C(Nc1c(C(=O)N2CCN(c3ccc(F)cc3)CC2)oc2ccccc12)c1ccco1 | 16.4 µM (active)
CCOC(=O)C1(CCOc2ccccc2)CCN(Cc2cc(OC)cc(OC)c2)CC1 | 25.9 µM (active)
CC1CN(C(=S)Nc2ccc(Br)cc2Cl)CC(C)O1 (centres undefined) | inactive
Cc1cnc(C(=O)OCC(=O)Nc2ccc(Cl)cc2Cl)cn1 | inactive
COc1ccc(CCNC(=O)NS(=O)(=O)c2ccc(C)cc2)cc1OC | inactive
Cc1ccc(C(=O)NCC(=O)OCc2nnc(-c3ccccc3)o2)cc1 | inactive
CCCOc1ccc(N/C=C/C(=O)C(C)(C)C)cc1 | inactive

Structure (SMILES) | Potency
CCNC(=O)Nc1ccc(S(=O)(=O)Nc2cnc(C)nc2C)cc1 | inactive
Cc1c(C(=O)NCCN2C(=O)S/C(=C\c3cccs3)C2=O)cccc1[N+](=O)[O-] | inactive
Cc1cc(S(=O)(=O)NCC(C)C)ccc1OCC(=O)NC1CC1 | inactive
COc1ccc(S(=O)(=O)NCc2cccn2Cc2cccc(C)c2)cc1 | inactive
Cc1cc(C)n2nc(C(=O)OCC(=O)N(CCC#N)c3ccc(F)cc3)nc2n1 | inactive
COc1cccc(CNS(=O)(=O)c2ccc3c(c2)CC(C)N3C(=O)C2CCC2)c1 (centres undefined) | 5.8 µM (active) and 7.31 µM (active)
CC1(C(=O)Nc2ccc3c(c2)OCCO3)CSCC(=O)N1CCOc1ccccc1 (centres undefined) | inactive
CN(C)CCOc1cccc(Br)c1 | inactive
CC(C)NC(=O)/C(C#N)=C\c1ccc(N(C)C)c(Br)c1 | inactive
CCc1ccccc1NC(=O)Cc1cn(C)c2ccccc12 | inactive
COc1ccc(NC(=O)C(=O)NCc2ccco2)cc1 | inactive
COCCn1c(SCC(=O)Nc2ccccc2F)nc2c(c1=O)SCC2 | inactive
O=C(NCc1nnc(SCC(=O)N2CCC(Cc3ccccc3)CC2)o1)c1ccco1 | inactive
CCOc1ccc(-n2c(SCC(=O)NCc3ccccc3)nc3n[nH]c(C)c3c2=N)cc1 | 9.2 µM (active)
Cc1ccc(NC(=O)c2cn3c4c(ccc(Cl)c4c2=O)OC(C)C3)cc1C (centres undefined) | inactive
Nc1nonc1-n1nnc(C(=O)N/N=C/c2cc(Br)ccc2O)c1CSC1=NCCS1 | 5.8 µM (active)
CCN(CC)S(=O)(=O)c1ccc(N2CCOCC2)c(NC(=O)c2ccc(=O)n(C)n2)c1 | inactive
O=C(CN1C(=O)C2C3CCC(C3)C2C1=O)Oc1ccc2ccccc2c1 (centres undefined) | inactive
Cc1ccc(CN2CCN(Cc3cccc(C)n3)CC2CCO)cc1 (centres undefined) | inactive
N/C(=N\OC(=O)CCn1cccc(C(F)(F)F)c1=O)c1ccc(OC(F)(F)F)cc1 | inactive
CCn1c(SCC(=O)NC2CC2)nnc1-c1ccccn1 | inactive
Cc1ccc(NC(=O)N2CCC(O)(c3cccnc3)CC2)cc1 | inactive

Structure (SMILES) | Potency
O=C(NCc1ccccc1)c1cc(-c2cccc(Cl)c2)on1 | inactive
O=C(CCC(=O)c1cccs1)Nc1nc2ccccc2s1 | inactive
COc1ccccc1CSc1nc2ccccc2[nH]1 | inactive
CCC(Sc1nc2n[nH]c(C)c2c(=N)n1-c1ccccc1Cl)C(=O)N(CC)CC (centres undefined) | 18.4 µM (active)
OC(CN=c1sc2ccccc2n1CC(O)COc1ccccc1)COc1ccccc1 (centres undefined) | 25.9 µM (active)
COc1ccc(/C=C/c2c(-c3cccc(C)c3)oc3ccc(-c4ccc5c(c4)OCO5)cc23)cc1 | inactive
CC/C(Cc1ccccc1)=N/NC(=O)CCn1nnc2ccccc21 | inactive
CC1=NN(c2ccc(Cl)c(C(=O)O)c2)C(=O)/C1=C/c1ccc(-c2ccccc2[N+](=O)[O-])o1 | inactive
CC(C)Cc1cc(C(=O)NCCc2ccccc2)no1 | inactive
CC(=O)Nc1ccc(C(=O)CSc2nnc(Cc3ccccc3)o2)cc1 | inactive
COc1ccc(N2C(=O)CC(Sc3n[nH]c(-c4ccc(C)cc4)n3)C2=O)cc1 (centres undefined) | 2.91 µM (active)
COc1ccc(CCOC2OC(CO)C(OC(=O)/C=C/c3ccc(O)c(OC)c3)C(O[C@H]3O[C@@H](C)[C@H](O)[C@@H](O)[C@H]3O)C2O)cc1O (some centres undefined) | inactive
COc1ccc(NC(=O)CSCc2ccc([N+](=O)[O-])cc2)cc1OC | inactive
CCOc1ccc(CCNC(=O)Nc2ccccc2)cc1OCC | inactive
NNc1nnc(Cc2ccncc2)c2ccccc12 | inactive
CCOc1ccc(N=C2NC(=O)S/C2=C\c2ccc(O)cc2)cc1 | inactive
Cc1ccc(C)c(NC(=O)COC(=O)CSc2ccccc2)c1 | inactive
CCS(=O)(=O)N1CCCC(C(=O)NCc2ccc(C)cc2)C1 (centres undefined) | inactive
S=c1[nH]nc(-c2ccncc2)n1/N=C/c1ccccc1Cl | inactive
CCc1ccc(C(=O)N2CCN(S(=O)(=O)c3sc(C(=O)O)c(C)c3C(=O)O)CC2)cc1 | inactive
